# Experimental data reported in PMC11062922 (Nature Chemical Biology, 2023).
# Read-outs that look alike come from different tables or passages of the source.
# Tested on: AURKA
# Settings: read-out: apparent Kd, n = 1
substance,measurement,setting,value
Lestaurtinib,potency estimated from few doses,"compound concentrations:100 nM and 1000 nM (sheet 'Lestaurtinib' of Supplementary Table 1),run:Lestaurtinib_02438_R2,Plate:MR008",18.1 nM
same,potency estimated from few doses,"compound concentrations:100 nM and 1000 nM (sheet 'Lestaurtinib' of Supplementary Table 1),run:Lestaurtinib_02438_R3,Plate:MR008",16.7 nM
same,potency estimated from few doses,"compound concentrations:100 nM and 1000 nM (sheet 'Lestaurtinib' of Supplementary Table 1),run:Lestaurtinib_02443_R1,Plate:MR009",19 nM
same,potency estimated from few doses,"compound concentrations:100 nM and 1000 nM (sheet 'Lestaurtinib' of Supplementary Table 1),run:Lestaurtinib_02443_R3,Plate:MR009",22 nM
same,potency estimated from few doses,"compound concentrations:100 nM and 1000 nM (sheet 'Lestaurtinib' of Supplementary Table 1),run:Lestaurtinib_02473_R1,Plate:MR010",20 nM
same,potency estimated from few doses,"compound concentrations:100 nM and 1000 nM (sheet 'Lestaurtinib' of Supplementary Table 1),run:Lestaurtinib_02473_R3,Plate:MR010",16.1 nM
same,potency estimated from few doses,"compound concentrations:100 nM and 1000 nM (sheet 'Lestaurtinib' of Supplementary Table 1),run:Lestaurtinib_02482_R1,Plate:MR011",18.9 nM
same,potency estimated from few doses,"compound concentrations:100 nM and 1000 nM (sheet 'Lestaurtinib' of Supplementary Table 1),run:Lestaurtinib_02482_R2,Plate:MR011",19.3 nM
same,potency estimated from few doses,"compound concentrations:100 nM and 1000 nM (sheet 'Lestaurtinib' of Supplementary Table 1),run:Lestaurtinib_02487_R1,Plate:MR012",17.5 nM
same,potency estimated from few doses,"compound concentrations:100 nM and 1000 nM (sheet 'Lestaurtinib' of Supplementary Table 1),run:Lestaurtinib_02487_R3,Plate:MR012",24.8 nM
same,potency estimated from few doses,"compound concentrations:100 nM and 1000 nM (sheet 'Lestaurtinib' of Supplementary Table 1),run:Lestaurtinib_02496_R2,Plate:MR013",17.6 nM
same,potency estimated from few doses,"compound concentrations:100 nM and 1000 nM (sheet 'Lestaurtinib' of Supplementary Table 1),run:Lestaurtinib_02566_R2,Plate:MR014",21.1 nM
same,potency estimated from few doses,"compound concentrations:100 nM and 1000 nM (sheet 'Lestaurtinib' of Supplementary Table 1),run:Lestaurtinib_02572_R1,Plate:MR015",21.1 nM
same,potency estimated from few doses,"compound concentrations:100 nM and 1000 nM (sheet 'Lestaurtinib' of Supplementary Table 1),run:Lestaurtinib_02572_R3,Plate:MR015",17.9 nM
same,potency estimated from few doses,"compound concentrations:100 nM and 1000 nM (sheet 'Lestaurtinib' of Supplementary Table 1),run:Lestaurtinib_02577_R1,Plate:MR016",21.8 nM
same,potency estimated from few doses,"compound concentrations:100 nM and 1000 nM (sheet 'Lestaurtinib' of Supplementary Table 1),run:Lestaurtinib_02577_R2,Plate:MR016",21.1 nM
same,potency estimated from few doses,"compound concentrations:100 nM and 1000 nM (sheet 'Lestaurtinib' of Supplementary Table 1),run:Lestaurtinib_02577_R3,Plate:MR016",20.9 nM
same,potency estimated from few doses,"compound concentrations:100 nM and 1000 nM (sheet 'Lestaurtinib' of Supplementary Table 1),run:Lestaurtinib_02584_R1,Plate:MR017",21.8 nM
same,potency estimated from few doses,"compound concentrations:100 nM and 1000 nM (sheet 'Lestaurtinib' of Supplementary Table 1),run:Lestaurtinib_02584_R2,Plate:MR017",19.7 nM
same,potency estimated from few doses,"compound concentrations:100 nM and 1000 nM (sheet 'Lestaurtinib' of Supplementary Table 1),run:Lestaurtinib_02601_R1,Plate:MR018",21.1 nM
same,potency estimated from few doses,"compound concentrations:100 nM and 1000 nM (sheet 'Lestaurtinib' of Supplementary Table 1),run:Lestaurtinib_02601_R2,Plate:MR018",25.6 nM
same,potency estimated from few doses,"compound concentrations:100 nM and 1000 nM (sheet 'Lestaurtinib' of Supplementary Table 1),run:Lestaurtinib_02601_R3,Plate:MR018",21.7 nM
same,potency estimated from few doses,"compound concentrations:100 nM and 1000 nM (sheet 'Lestaurtinib' of Supplementary Table 1),run:Lestaurtinib_02606_R1,Plate:MR019",19.1 nM
same,potency estimated from few doses,"compound concentrations:100 nM and 1000 nM (sheet 'Lestaurtinib' of Supplementary Table 1),run:Lestaurtinib_02606_R2,Plate:MR019",20.8 nM
same,potency estimated from few doses,"compound concentrations:100 nM and 1000 nM (sheet 'Lestaurtinib' of Supplementary Table 1),run:Lestaurtinib_02606_R3,Plate:MR019",21.9 nM
same,potency estimated from few doses,"compound concentrations:100 nM and 1000 nM (sheet 'Lestaurtinib' of Supplementary Table 1),run:Lestaurtinib_02624_R1,Plate:MR020",17.5 nM
same,potency estimated from few doses,"compound concentrations:100 nM and 1000 nM (sheet 'Lestaurtinib' of Supplementary Table 1),run:Lestaurtinib_02624_R3,Plate:MR020",15.7 nM
same,potency estimated from few doses,"compound concentrations:100 nM and 1000 nM (sheet 'Lestaurtinib' of Supplementary Table 1),run:Lestaurtinib_02724_R2,Plate:MR021",21.3 nM
same,potency estimated from few doses,"compound concentrations:100 nM and 1000 nM (sheet 'Lestaurtinib' of Supplementary Table 1),run:Lestaurtinib_02741_R2,Plate:MR023",19.9 nM
same,potency estimated from few doses,"compound concentrations:100 nM and 1000 nM (sheet 'Lestaurtinib' of Supplementary Table 1),run:Lestaurtinib_02741_R3,Plate:MR023",23.2 nM
same,potency estimated from few doses,"compound concentrations:100 nM and 1000 nM (sheet 'Lestaurtinib' of Supplementary Table 1),run:Lestaurtinib_02748_R2,Plate:MR024",22.5 nM
same,potency estimated from few doses,"compound concentrations:100 nM and 1000 nM (sheet 'Lestaurtinib' of Supplementary Table 1),run:Lestaurtinib_02748_R3,Plate:MR024",22.2 nM
same,potency estimated from few doses,"compound concentrations:100 nM and 1000 nM (sheet 'Lestaurtinib' of Supplementary Table 1),run:Lestaurtinib_02752_R1,Plate:MR025",19 nM
same,potency estimated from few doses,"compound concentrations:100 nM and 1000 nM (sheet 'Lestaurtinib' of Supplementary Table 1),run:Lestaurtinib_02752_R2,Plate:MR025",16 nM
same,potency estimated from few doses,"compound concentrations:100 nM and 1000 nM (sheet 'Lestaurtinib' of Supplementary Table 1),run:Lestaurtinib_02752_R3,Plate:MR025",19.7 nM
same,potency estimated from few doses,"compound concentrations:100 nM and 1000 nM (sheet 'Lestaurtinib' of Supplementary Table 1),run:Lestaurtinib_02765_R2,Plate:MR026",23.1 nM
same,potency estimated from few doses,"compound concentrations:100 nM and 1000 nM (sheet 'Lestaurtinib' of Supplementary Table 1),run:Lestaurtinib_02766_R1,Plate:MR027",17.5 nM
same,potency estimated from few doses,"compound concentrations:100 nM and 1000 nM (sheet 'Lestaurtinib' of Supplementary Table 1),run:Lestaurtinib_02766_R2,Plate:MR027",17 nM
same,potency estimated from few doses,"compound concentrations:100 nM and 1000 nM (sheet 'Lestaurtinib' of Supplementary Table 1),run:Lestaurtinib_02766_R3,Plate:MR027",19.1 nM
same,potency estimated from few doses,"compound concentrations:100 nM and 1000 nM (sheet 'Lestaurtinib' of Supplementary Table 1),run:Lestaurtinib_02768_R1,Plate:MR028",20.8 nM
same,potency estimated from few doses,"compound concentrations:100 nM and 1000 nM (sheet 'Lestaurtinib' of Supplementary Table 1),run:Lestaurtinib_02768_R3,Plate:MR028",19.7 nM
same,potency estimated from few doses,"compound concentrations:100 nM and 1000 nM (sheet 'Lestaurtinib' of Supplementary Table 1),run:Lestaurtinib_02795_R3,Plate:MR022",60.5 nM
